Screening results from PubChem.
A selection: hits, their analogues and other compounds. The true share with any hit is near 9%.
Lamin A splicing: LMNA splicing modulation. AID 1487. 200,000 tested, 0.01% active. HeLa LMNA splicing GFP/RFP minigene ratio, 48 h. Potency, µM (highest dose often 46.1 µM), usual class: inhibitors; active = well fitted inhibition curve with a large enough effect in the signal ratio, with a control signal flat, not every such curve was filed as active; inconclusive = small, poorly fitted or top-dose-only effect, or effect the other way, or a change in a side signal; the % refers to the signal ratio
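S3 HeLa stable clones carrying a lamin A-EGFP splicing minigene plus DsRed2 were seeded at 600 cells/well in Opti-MEM with 2% FBS, pin-dosed and incubated 48 h at 37°C. Acumen cytometry (488 nm) gave the GFP/RFP total-intensity ratio.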
IMPase Li cell: cell-permeable IMPase inhibitors with lithium potentiation | CHO-M1 cells, IP1 TR-FRET (IP-One), carbachol + lithium | Potency, µM (top dose mostly 59.4 µM), usual class: inhibitors | 210,000 tested, 0.35% active;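 also: IP1 builds up when IMPase is blocked and the TR-FRET signal falls; nearly all actives have a fitted effect of over 50% in size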
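Steps: plate 2000 CHO-M1 cells per well and culture 16–30 h; add compound and lithium; incubate 30 min, 37C; add d2-IP1 tracer and Eu cryptate anti-IP1 antibody in lysis buffer; read after 10 min at room temperature.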
KinaseGlo FLuc: blocks Kinase-Glo luciferase, a counter-screen artifact; Q27757; Kinase-Glo luciferase, ATP luminescence, 8 min; Potency, µM (top dose mostly 38.3 µM), actives largely listed as inhibitors; 200,000 tested, 0.28% active; also: nearly all actives have a fitted effect of over 60% in size
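Substrate mix (final 50 mM imidazole pH 7.2, 50 mM KCl, 7 mM MgCl2, 10 uM ATP, 0.01% Tween 20, 0.05% BSA) plus pin-tool compound, then Kinase-Glo detection mix; 8 min ambient, luminescence read.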
HPGD block: blocks human HPGD enzyme activity. purified HPGD, NADH fluorescence kinetic, PGE2 substrate. 150,000 tested, 4.3% active. Potency, µM, usual class: inhibitors. P15428. AID 894; active = well fitted inhibition curve with a large enough effect, not every such curve was filed as active; inconclusive = small, poorly fitted or top-dose-only effect, or another doubt; inactive = no such curve, though single readings can be large or run the other way
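20 nM HPGD preincubated 15 min at room temperature with compound in 50 mM Tris-HCl pH 8, 0.01% Tween 20. Started with 1 mM NAD+ and 30 uM prostaglandin E2; NADH fluorescence (360/450 nm) read 5 times over 30-s intervals, last minus first.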
ALDH1A1 inh: inhibitors of human aldehyde dehydrogenase 1A1; P00352; Purified ALDH1A1, NADH fluorescence, propionaldehyde substrate; Potency, µM (series often up to 75.3 µM), most hits filed as inhibitors; 220,000 tested, 7.3% active; active = well fitted inhibition curve with a large enough effect, not every such curve was filed as active; inconclusive = small, poorly fitted or top-dose-only effect, or another doubt; inactive = no such curve, though single readings can be large or run the other way
Target sequence (P00352 whole entry, looked up): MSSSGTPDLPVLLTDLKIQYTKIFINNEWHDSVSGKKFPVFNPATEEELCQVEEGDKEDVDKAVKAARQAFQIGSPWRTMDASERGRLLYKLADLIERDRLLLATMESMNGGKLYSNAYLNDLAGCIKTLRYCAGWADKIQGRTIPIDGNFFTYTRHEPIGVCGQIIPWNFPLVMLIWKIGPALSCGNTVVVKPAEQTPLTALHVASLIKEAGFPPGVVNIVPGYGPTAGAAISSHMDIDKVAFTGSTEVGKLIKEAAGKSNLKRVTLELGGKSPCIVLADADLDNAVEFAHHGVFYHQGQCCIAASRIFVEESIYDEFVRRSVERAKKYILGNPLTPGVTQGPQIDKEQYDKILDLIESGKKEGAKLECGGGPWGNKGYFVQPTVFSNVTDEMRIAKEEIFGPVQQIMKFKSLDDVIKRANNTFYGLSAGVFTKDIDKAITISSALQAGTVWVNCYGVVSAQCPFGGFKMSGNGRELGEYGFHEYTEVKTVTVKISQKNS
Each line names hits and unclear results; the compound was inactive in the other large screens. Unless noted, calls follow the shape of the dose curve; as a rule, active = well fitted curve in the direction sought with a large enough effect; inconclusive = small, poorly fitted or top-dose-only effect, or another doubt; inactive = no such curve, though single readings can be large; an effect the other way counts as inactive or inconclusive.

CCC(C)(C)n1nnnc1CN(Cc1ccc(Cl)cc1)Cc1ccco1	ALDH1A1 inh 10µM
CCOC(=O)N1CCC(n2c(SCC(=O)NCCC3=CCCCC3)nc3ccccc3c2=O)CC1	Lamin A splicing inconclusive, ALDH1A1 inh 12.6µM
CCC(=O)c1ccc(N2CCC(C)CC2)c(F)c1	none (no result: HPGD block)
COCCCNC(=S)NNC(=S)Nc1ccccc1	ALDH1A1 inh 17.8µM (no result: Lamin A splicing, IMPase Li cell, KinaseGlo FLuc, HPGD block)
Cc1nn(-c2ccccc2)c(C)c1/C=N/n1c(-c2ccncc2)n[nH]c1=S	Lamin A splicing inconclusive, ALDH1A1 inh 22µM (no result: HPGD block)
Cc1ccc(C(=O)NC(=S)NCc2ccco2)cc1	ALDH1A1 inh inconclusive (no result: Lamin A splicing, HPGD block)
CCC(C)NC(=O)c1cc(-c2ccc(OC)cc2)on1 (centres undefined)	none
Fc1ccccc1Oc1nc(-c2ccncc2)nc2ccccc12	none (no result: IMPase Li cell, KinaseGlo FLuc, HPGD block)
COc1c(C)cc(C(=O)C2CCCN(C(=O)/C=C/c3ccccn3)C2)cc1C (centres undefined)	ALDH1A1 inh 14.1µM (no result: Lamin A splicing, HPGD block)
N#C/C(=C\C=C\c1ccccc1[N+](=O)[O-])c1nc(-c2ccc3c(c2)OCO3)cs1	none
CNc1nc(-c2ccccc2)[n+](-c2ccc(C)cc2)s1	Lamin A splicing inconclusive, ALDH1A1 inh 2.5µM (no result: IMPase Li cell, KinaseGlo FLuc, HPGD block)
CC1CCCCC1NC(=O)CSc1nncs1 (centres undefined)	HPGD block 22µM
Cc1cc(C(C)(C)C)nc2[nH]n(-c3ccccc3)c(=O)c12	HPGD block 16µM
O=S(=O)(Nc1ccc(S(=O)(=O)N2CCCCC2)cc1)c1ccc(Br)s1	ALDH1A1 inh 1.41µM
O=C(CSc1cccc[n+]1[O-])Nc1cc2c(cc1Cl)C(=O)c1ccccc1C2=O	ALDH1A1 inh 8.9µM
CCNc1ccc(Br)cc(C(=O)/C=C/c2ccc(Cl)cc2Cl)c1=O	Lamin A splicing inconclusive, HPGD block 22µM, ALDH1A1 inh inconclusive
Cc1cc2n(n1)SC(Nc1ccc(F)c(Cl)c1)N2 (centres undefined)	Lamin A splicing inconclusive, ALDH1A1 inh 2.8µM
COc1ccccc1-c1nnc(SCC(=O)NC2CCS(=O)(=O)C2)n1N (centres undefined)	none (no result: HPGD block)
COc1ncc2nc(C)c(=O)n(CCC#N)c2n1	none (no result: Lamin A splicing)
CNc1ccc(Br)cc(C(=O)/C=C/c2ccc3c(c2)OCO3)c1=O	Lamin A splicing inconclusive, HPGD block 16µM, ALDH1A1 inh 6.3µM
O=C(c1ccccc1C(F)(F)F)N1CCN(S(=O)(=O)c2ccccc2)CC1	none
O=C(c1ccccc1)c1cc(-c2ccccc2)on1	KinaseGlo FLuc 11µM, HPGD block inconclusive, ALDH1A1 inh inconclusive
Cc1cc(C)cc(NC(=O)C(OC(=O)c2ccc([N+](=O)[O-])o2)c2ccccc2)c1 (centres undefined)	ALDH1A1 inh inconclusive
C[C@H]1C=C2C=C[C@H](C)[C@H](CC[C@@H]3C[C@@H](O)CC(=O)O3)[C@H]2[C@@H](OC(=O)[C@@H](C)CCO)C1	ALDH1A1 inh inconclusive (no result: Lamin A splicing)
Cc1cccc(NC(=O)CC2SC(=O)N(c3ccccc3)C2=O)c1 (centres undefined)	ALDH1A1 inh 10µM
CC(C)CCNC(=O)COc1ccc2c(c1)C(=O)CC(C)(C)O2	HPGD block inconclusive, ALDH1A1 inh inconclusive
COc1ccc(NC(=O)CSc2c(C)n[nH]c2C)cc1	ALDH1A1 inh 16µM
CCn1ncc(NC(=S)NCCc2ccc(OC)c(OC)c2)c1C(N)=O	none (no result: Lamin A splicing, HPGD block)
COc1ccc(NC(=O)c2cc(-c3ccco3)on2)cc1	ALDH1A1 inh inconclusive (no result: Lamin A splicing, HPGD block)
C[C@H]1CC[C@@H]2N(C1)C[C@H]1[C@@H]3C[C@H]4[C@@H](C/C(=N\O)[C@H]5C[C@@H](O)CC[C@@]54C)[C@@H]3CC[C@H]1[C@]2(C)O	none (no result: Lamin A splicing)
CCC(=O)Nc1nc(C)c(C(=O)N2CCCCC2)s1	HPGD block 8.91µM, ALDH1A1 inh inconclusive
CNC(=S)N1CCN(c2ccc([N+](=O)[O-])cc2)CC1	ALDH1A1 inh inconclusive
COc1cccc(C(=O)CC2c3c(c(Br)c4c(c3OC)OCO4)CCN2C)c1 (centres undefined)	HPGD block inconclusive, ALDH1A1 inh 7.9µM (no result: Lamin A splicing)
